Laboratory results: PubChem BioAssay (NCATS)
Several values for one entry are separate records, joined by “and”; a condition that tells them apart may be missing. Equal entries are not always repeated. Records with an inconclusive call do not appear. Where a call stands in place of a potency, no number is given. Activity calls are given as the source filed them. Unless noted, calls follow the shape of the dose curve; as a rule, active = well fitted curve in the direction sought with a large enough effect; inconclusive = small, poorly fitted or top-dose-only effect, or another doubt; inactive = no such curve, though single readings can be large; an effect the other way counts as inactive or inconclusive.

How the values were obtained:
[1] = target: Cytochrome P450 1A2 (Homo sapiens) (UniProt P05177); experiment: p450-cyp1a2 (AID 410; calls by dose curve; also: potency is read from the fitted curve at half-maximal effect)
Procedure, shortened: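 O-Demethylation of luciferin 6' methyl ether by human CYP1A2 is monitored as luciferase luminescence. Substrate sits at Km (100uM); enzyme is 20nM. Values are scaled to 57 uM furafylline as maximal inhibition.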

[2] = NFAT Signaling Pathway (AID 444; active = well fitted curve in either direction with a large enough effect, not every such curve was filed as active;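 also: carbachol stimulus at about its EC50 of 1 µM final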); conditions: Jurkat NFAT-bla M1, carbachol, beta-lactamase ratio, 5 h; at 38 µM (top of the series)
Procedure, shortened: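 Jurkat cells carrying an NFAT-driven β-lactamase reporter and co-transfected muscarinic M1 receptor were treated with compound plus carbachol (1 uM final, an EC50 level) for 5 h at 37 °C. CCF4 loading followed for 1 h at RT; 460/530 nm ratio gave %activity.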

[3] = target: Glucocorticoid receptor (Homo sapiens) (UniProt P04150); experiment: GR-GFP Redistribution (AID 450;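 active = compounds whose dose series gives a full or clear partial fitted curve of increased nuclear translocation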; also: potency is read from the fitted curve at half-maximal effect); conditions: U2OS GR-GFP nuclear translocation, laser cytometry, 2 h
[4] = target: Glucocorticoid receptor (Homo sapiens) (UniProt P04150); experiment: GR-EFC Redistribution (AID 451; calls by dose curve; also: potency is read from the fitted curve at half-maximal effect); conditions: CHO-K1 GR-EFC translocation, beta-gal luminescence, 2 h
Procedure, shortened: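 CHO-K1 cells stably expressing nuclear-localized β-gal enzyme acceptor and GR fused C-terminally to the enzyme donor fragment; ligand-driven nuclear translocation restores β-gal by complementation. Compounds titrated up to 46 uM final, 2 h at 37 °C; luminescence read.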

[5] = target: Mitogen-activated protein kinase 10 (Mus musculus) (UniProt Q61831); experiment: JNK3 AlphaScreen Assay (AID 530; active = well fitted curve in either direction with a large enough effect, not every such curve was filed as active;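 also: kinase came from lysate of stimulated human HepG2 cells; signal reports phosphorylation of biotinylated GST-cJun 1-79 at Ser73 with 10 µM ATP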)
Procedure, shortened: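 Phosphorylation of biotinylated GST-cJun(1-79) at Ser73 is measured by AlphaScreen proximity luminescence. Enzyme is JNK3 in HepG2 lysates activated with interleukin-1beta and tumor necrosis factor alpha; ATP is 10 uM final.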

[6] = target: 3',5'-cyclic-AMP phosphodiesterase 4B (Homo sapiens) (UniProt Q07343); experiment: qHTS Assay for Inhibitors of PDE-IV (AID 607; active = well fitted activation curve with a large enough effect in the main read-out, with a control signal flat, not every such curve was filed as active)
Procedure, shortened: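 ACTOne HEK293 cells carry a modified cAMP-gated CNG channel and express endogenous PDE4; plated 1000 cells/well, compounds up to 22.9 uM final. Membrane-potential dye fluorescence (ex 535/em 590) was read; parental cells received 10 uM forskolin + 100 uM RO 20-1724.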

[7] = target: Guanine nucleotide-binding protein G(i) subunit alpha-1 (Homo sapiens) (UniProt P63096); experiment: qHTS Assay for Inhibitors of RGS12 GoLoco Motif Activity (Green Fluorophore) (AID 879);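 also: negative values mean loss of peptide binding seen as reduced polarization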
Procedure, shortened: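 A drop in FITC polarization marked displacement of the FITC-tagged RGS12 GoLoco peptide (10 nM) from Gαi1 (50 nM). Compounds were incubated 10 min at room temperature in Tris pH 7.5 buffer containing 150 mM NaCl, 0.1 mM GDP and 0.05% NP40; unlabeled peptide titration served as control.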

[8] = qHTS Assay for Identification of Small Molecule Antagonists for NFkB Signaling Pathway (AID 895; active = well fitted inhibition curve with a large enough effect in the signal ratio, with a control signal flat, not every such curve was filed as active; the % refers to the signal ratio)
Procedure, shortened: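 NFkB-bla ME-180 cervical carcinoma cells with beta-lactamase reporter under NFkB response element; compounds added, then TNF alpha at 10 pM final (EC50), 5 h at 37 C. LiveBLAzer substrate 2 h, room temperature; emission 460/530 nm at 405 nm excitation.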

[9] = target: Pyruvate kinase (Leishmania mexicana) (UniProt Q27686); experiment: qHTS Validation Assay for Inhibitors of Leishmania Mexicana Pyruvate Kinase (AID 945)
Procedure, shortened: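 The enzyme is a highly purified E451W mutant of LmPYK used at 0.2 nM. It converts 0.5 mM PEP and 0.1 mM ADP over 1 h at room temperature; product ATP is quantified by luciferase luminescence relative to DMSO controls.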

[10] = target: Pyruvate kinase PKM (Homo sapiens) (UniProt P14618); experiment: qHTS Assay for Activators of Human Muscle Pyruvate Kinase (AID 954; active = well fitted curve in the direction sought with a large enough effect, not every such curve was filed as active)
Procedure, shortened: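 A coupled luminescent readout tracked ATP made from ADP by purified PKM2. Final conditions included 0.1 nM enzyme, PEP and ADP at 0.5 and 0.1 mM, pH 7.2 imidazole buffer with BSA, and a one-hour room-temperature reaction.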

[11] = target: Alpha-galactosidase (Coffea arabica) (UniProt Q42656); experiment: Counterscreen for Glucocerebrosidase Inhibitors: qHTS Assay for Coffee Bean alpha-Galactosidase at pH 4.5 (AID 957)
Procedure, shortened: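 Enzyme is added first (2 nM final), then compounds titrated from 0.7 nM to 77 uM, then 80 uM 4-methylumbelliferyl alpha-D-galactopyranoside; after 20 min at room temperature a pH 10 NaOH/glycine stop precedes fluorescence reading at 365/440 nm.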

[12] = target: Alpha-galactosidase A (Homo sapiens) (UniProt P06280); experiment: Counterscreen for Glucocerebrosidase Inhibitors: qHTS Assay for Human alpha-Galactosidase at pH 4.5 (AID 992)
Procedure, shortened: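 Citrate buffer pH 4.5, Tween-20 0.005%. Enzyme 2 nM, substrate 80 uM, 20 min RT. Stop pH 10. Fluorescence Ex 365/Em 440. AC50 by Hill fit.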

[13] = target: alpha-glucosidase (Oryza sativa, rice) (UniProt Q653V4); experiment: Counterscreen for Glucocerebrosidase Inhibitors: qHTS Assay for Rice alpha-Glucosidase at pH 5.0 (AID 997)
Procedure, shortened: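 Endpoint fluorogenic assay at pH 5.0: compounds (0.7 nM to 77 uM) titrated against 4 nM rice enzyme and 400 uM 4-MU-alpha-glucoside for 20 min at room temperature; NaOH/glycine stop, read ex 365/em 440 nm, Hill-fitted AC50.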

[14] = target: Alpha-galactosidase (Coffea arabica) (UniProt Q42656); experiment: Counterscreen for Glucocerebrosidase Inhibitors: qHTS Assay for Coffee Bean alpha-Galactosidase at pH 5.9 (AID 998)
Procedure, shortened: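 In 50 mM citric acid pH 5.9 with 0.005% Tween-20, coffee bean enzyme hydrolyses 80 uM 4-MU alpha-D-galactopyranoside over 20 min at RT. Activity is normalized to controls; AC50 comes from Hill-modelled concentration-response data.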

[15] = qHTS Assay for Lipid Storage Modulators (AID 1519; calls by dose curve); conditions: Drosophila S3 cells, BODIPY lipid droplet/cell ratio, laser cytometry, cells loaded with oleic acid
Procedure, shortened: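 Cells seeded at 5,000 per well were treated with compounds over a concentration series and loaded with oleic acid (400 uM, as added). Lipid droplet fluorescence (488 nm excitation, 500-530 nm channel) was read by laser-scanning cytometry and normalized to 20 uM Triacsin C.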

[16] = target: DNA repair nuclease/redox regulator APEX1 (Homo sapiens) (UniProt P27695); experiment: qHTS Validation Assay for Inhibitors of the Human Apurinic/apyrimidinic Endonuclease 1 (APE1) (AID 1705;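 also: TAMRA fluorescence gain over two minutes as APE1 cuts a quenched THF abasic duplex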)
Procedure, shortened: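 Fluorogenic double-stranded THF abasic-site substrate (5'-TAMRA/3'-BHQ-2), 50 nM final. Enzyme preincubated with compound 15 min at room temperature, then substrate added. Kinetic fluorescence (ex 525/em 598 nm) read three times at 60 s intervals; activity taken as third-minus-first read difference.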

[17] = Counterscreen for APE1 Inhibitors: Fluorescent Dye Displacement Validation Assay (AID 1707)
Procedure, shortened: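 Signal: ThO fluorescence (ex 480 nm/em 540 nm) on binding 50 nM dsDNA; displacement by test compound reduces it. Conditions: 250 nM dye, 50 mM Tris-HCl pH7.5, 2 mM MgCl2, 50mM NaCl, 0.01% Tween-20.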

Chain of Glucocorticoid receptor (Homo sapiens) (P04150 whole entry, looked up, the tested form may be a part): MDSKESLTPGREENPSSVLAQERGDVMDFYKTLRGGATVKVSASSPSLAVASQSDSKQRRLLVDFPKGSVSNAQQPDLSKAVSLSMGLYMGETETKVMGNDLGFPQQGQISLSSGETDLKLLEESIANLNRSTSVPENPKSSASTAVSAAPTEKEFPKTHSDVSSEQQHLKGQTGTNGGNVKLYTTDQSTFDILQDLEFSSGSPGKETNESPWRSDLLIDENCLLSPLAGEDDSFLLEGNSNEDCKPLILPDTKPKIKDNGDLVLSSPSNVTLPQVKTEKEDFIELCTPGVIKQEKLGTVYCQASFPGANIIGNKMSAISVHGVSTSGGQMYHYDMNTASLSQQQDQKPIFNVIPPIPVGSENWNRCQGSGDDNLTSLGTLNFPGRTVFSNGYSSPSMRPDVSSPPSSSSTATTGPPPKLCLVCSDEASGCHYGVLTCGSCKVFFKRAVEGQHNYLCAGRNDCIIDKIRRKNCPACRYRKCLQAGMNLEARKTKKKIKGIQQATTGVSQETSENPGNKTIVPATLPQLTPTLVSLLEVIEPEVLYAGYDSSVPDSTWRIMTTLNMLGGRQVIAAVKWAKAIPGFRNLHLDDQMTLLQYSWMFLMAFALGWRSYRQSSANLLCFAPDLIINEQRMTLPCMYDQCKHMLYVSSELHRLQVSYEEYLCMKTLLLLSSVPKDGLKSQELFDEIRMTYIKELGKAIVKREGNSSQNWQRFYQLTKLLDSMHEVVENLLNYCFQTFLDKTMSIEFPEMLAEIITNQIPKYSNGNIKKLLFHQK
Chain of Alpha-galactosidase (Coffea arabica) (Q42656 whole entry, looked up): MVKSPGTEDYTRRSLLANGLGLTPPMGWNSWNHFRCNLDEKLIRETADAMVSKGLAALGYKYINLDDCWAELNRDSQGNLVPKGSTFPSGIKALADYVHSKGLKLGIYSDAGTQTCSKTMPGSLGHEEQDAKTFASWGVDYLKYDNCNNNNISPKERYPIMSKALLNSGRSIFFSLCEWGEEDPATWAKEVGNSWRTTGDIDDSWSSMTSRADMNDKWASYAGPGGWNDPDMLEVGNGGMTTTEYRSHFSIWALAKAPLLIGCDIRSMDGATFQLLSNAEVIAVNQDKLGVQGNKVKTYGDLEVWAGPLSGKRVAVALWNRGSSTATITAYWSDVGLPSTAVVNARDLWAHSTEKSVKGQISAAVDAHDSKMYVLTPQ
Chain of Cytochrome P450 1A2 (Homo sapiens) (P05177 whole entry, looked up): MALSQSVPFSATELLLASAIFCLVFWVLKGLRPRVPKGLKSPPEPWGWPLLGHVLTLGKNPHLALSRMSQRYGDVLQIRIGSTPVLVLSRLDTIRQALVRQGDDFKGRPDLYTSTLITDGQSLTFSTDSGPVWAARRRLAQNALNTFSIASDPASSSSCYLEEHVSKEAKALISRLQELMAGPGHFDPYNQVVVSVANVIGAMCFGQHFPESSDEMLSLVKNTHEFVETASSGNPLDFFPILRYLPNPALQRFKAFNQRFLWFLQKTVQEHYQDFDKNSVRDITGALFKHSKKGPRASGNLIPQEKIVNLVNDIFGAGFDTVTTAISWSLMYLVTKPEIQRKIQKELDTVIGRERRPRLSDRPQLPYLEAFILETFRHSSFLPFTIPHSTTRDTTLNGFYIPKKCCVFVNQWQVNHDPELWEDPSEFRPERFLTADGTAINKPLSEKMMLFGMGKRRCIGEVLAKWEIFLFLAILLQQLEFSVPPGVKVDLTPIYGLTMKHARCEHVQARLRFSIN
Chain of 3',5'-cyclic-AMP phosphodiesterase 4B (Homo sapiens) (Q07343 whole entry, looked up): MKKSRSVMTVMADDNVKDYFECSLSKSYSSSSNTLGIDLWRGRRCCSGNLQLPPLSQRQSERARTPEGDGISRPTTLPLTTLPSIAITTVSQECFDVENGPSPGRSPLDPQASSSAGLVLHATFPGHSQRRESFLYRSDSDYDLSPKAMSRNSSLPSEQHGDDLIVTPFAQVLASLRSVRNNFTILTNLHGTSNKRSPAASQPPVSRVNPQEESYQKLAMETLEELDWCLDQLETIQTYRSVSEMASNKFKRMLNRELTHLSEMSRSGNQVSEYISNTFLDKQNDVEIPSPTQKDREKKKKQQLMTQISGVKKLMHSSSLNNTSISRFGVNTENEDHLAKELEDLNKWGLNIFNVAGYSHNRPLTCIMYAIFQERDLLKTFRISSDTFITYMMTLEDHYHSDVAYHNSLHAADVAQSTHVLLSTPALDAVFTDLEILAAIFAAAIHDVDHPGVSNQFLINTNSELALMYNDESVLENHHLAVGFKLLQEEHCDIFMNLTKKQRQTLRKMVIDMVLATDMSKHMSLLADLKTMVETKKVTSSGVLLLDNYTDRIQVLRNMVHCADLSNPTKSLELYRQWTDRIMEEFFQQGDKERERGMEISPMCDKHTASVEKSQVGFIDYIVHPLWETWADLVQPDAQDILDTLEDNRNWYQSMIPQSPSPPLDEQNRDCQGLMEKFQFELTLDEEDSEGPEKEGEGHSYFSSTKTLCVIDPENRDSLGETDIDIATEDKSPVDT
Chain of Pyruvate kinase PKM (Homo sapiens) (P14618 whole entry, looked up): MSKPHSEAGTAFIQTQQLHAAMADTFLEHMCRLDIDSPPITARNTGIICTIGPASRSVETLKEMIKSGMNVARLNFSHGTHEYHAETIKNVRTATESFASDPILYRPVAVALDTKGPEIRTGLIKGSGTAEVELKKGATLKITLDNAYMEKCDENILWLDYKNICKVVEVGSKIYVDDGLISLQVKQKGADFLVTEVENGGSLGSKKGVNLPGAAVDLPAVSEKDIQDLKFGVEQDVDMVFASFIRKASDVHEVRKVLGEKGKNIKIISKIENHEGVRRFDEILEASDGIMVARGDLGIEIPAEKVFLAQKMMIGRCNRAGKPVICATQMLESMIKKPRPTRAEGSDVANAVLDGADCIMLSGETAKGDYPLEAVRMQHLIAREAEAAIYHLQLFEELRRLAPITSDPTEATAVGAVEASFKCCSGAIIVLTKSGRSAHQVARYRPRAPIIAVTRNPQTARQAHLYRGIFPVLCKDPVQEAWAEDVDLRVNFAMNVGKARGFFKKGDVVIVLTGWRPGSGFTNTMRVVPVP
Chain of DNA repair nuclease/redox regulator APEX1 (Homo sapiens) (P27695 whole entry, looked up): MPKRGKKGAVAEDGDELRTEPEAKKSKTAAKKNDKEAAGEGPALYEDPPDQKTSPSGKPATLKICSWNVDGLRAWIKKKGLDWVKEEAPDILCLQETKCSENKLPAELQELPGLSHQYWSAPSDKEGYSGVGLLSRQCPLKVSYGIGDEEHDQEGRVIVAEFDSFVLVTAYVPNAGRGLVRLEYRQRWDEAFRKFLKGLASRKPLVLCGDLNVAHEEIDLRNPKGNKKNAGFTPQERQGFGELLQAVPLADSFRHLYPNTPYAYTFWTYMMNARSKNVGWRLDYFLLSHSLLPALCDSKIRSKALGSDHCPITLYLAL
Chain of Guanine nucleotide-binding protein G(i) subunit alpha-1 (Homo sapiens) (P63096 whole entry, looked up): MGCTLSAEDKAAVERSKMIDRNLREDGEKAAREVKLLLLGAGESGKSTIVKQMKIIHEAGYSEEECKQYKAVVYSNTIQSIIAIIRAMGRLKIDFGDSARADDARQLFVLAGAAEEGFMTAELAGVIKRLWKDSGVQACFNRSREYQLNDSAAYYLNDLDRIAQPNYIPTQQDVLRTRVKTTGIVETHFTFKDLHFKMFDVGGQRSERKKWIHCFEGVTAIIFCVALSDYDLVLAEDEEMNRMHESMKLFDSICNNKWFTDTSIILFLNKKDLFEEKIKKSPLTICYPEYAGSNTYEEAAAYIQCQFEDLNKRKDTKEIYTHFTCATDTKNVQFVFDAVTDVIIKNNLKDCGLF
Chain of Pyruvate kinase (Leishmania mexicana) (Q27686 2-499 E452W): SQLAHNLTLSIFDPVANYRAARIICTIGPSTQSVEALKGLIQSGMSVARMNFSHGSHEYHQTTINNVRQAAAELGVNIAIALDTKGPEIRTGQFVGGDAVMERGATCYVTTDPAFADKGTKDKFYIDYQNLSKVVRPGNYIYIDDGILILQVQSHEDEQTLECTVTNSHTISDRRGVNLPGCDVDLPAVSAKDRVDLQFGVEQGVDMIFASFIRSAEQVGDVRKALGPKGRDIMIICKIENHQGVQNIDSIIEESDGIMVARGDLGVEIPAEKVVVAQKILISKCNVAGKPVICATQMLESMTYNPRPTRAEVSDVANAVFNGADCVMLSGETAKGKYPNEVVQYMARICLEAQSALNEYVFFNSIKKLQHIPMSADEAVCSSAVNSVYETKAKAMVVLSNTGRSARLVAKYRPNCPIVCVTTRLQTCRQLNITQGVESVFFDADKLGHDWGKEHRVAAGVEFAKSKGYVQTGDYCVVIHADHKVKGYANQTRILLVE
Chain of Alpha-galactosidase A (Homo sapiens) (P06280 whole entry, looked up): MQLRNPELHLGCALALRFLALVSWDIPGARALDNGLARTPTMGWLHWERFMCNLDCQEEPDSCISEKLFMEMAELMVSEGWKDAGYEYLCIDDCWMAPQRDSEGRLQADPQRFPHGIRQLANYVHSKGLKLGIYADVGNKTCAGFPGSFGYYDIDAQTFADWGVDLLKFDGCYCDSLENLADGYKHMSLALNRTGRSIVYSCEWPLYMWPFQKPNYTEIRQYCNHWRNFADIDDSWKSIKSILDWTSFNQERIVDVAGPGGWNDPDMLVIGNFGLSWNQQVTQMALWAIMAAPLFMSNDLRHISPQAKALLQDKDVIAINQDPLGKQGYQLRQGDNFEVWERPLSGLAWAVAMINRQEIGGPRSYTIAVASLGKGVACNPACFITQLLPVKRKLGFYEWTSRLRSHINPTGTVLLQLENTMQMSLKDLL

In the case of `CN1CCN(c2ccc3ccccc3n2)CC1`, the Potency [1] is reported as 10 µM (active) and 3.16 µM (active), the activity change, negative = inhibition [2] is reported as -20.6% (inactive) and the Potency [3] is reported as > 46 µM (inactive). For the same molecule, the Potency [4] was > 46 µM (inactive), the outcome [5] was “inactive” and the Potency [6] was “inactive”. The outcome [7] was “inactive”, the Potency [8] was “inactive” and the outcome [9] was “inactive”. The outcome [10] was “inactive”, the outcome [11] was “inactive” and the outcome [12] was “inactive”. The outcome [13] was “inactive”, the outcome [14] was “inactive” and the activity change, negative = inhibition ([15]; at 57.5 µM (top of the series)) was -1.18% (inactive) and 2.43% (inactive). For the same molecule, the max response ([15]; measured here: cell count channel max response) was 12.9% and -15.1%, the max response ([15]; measured here: lipid channel max response) was 12.4% and -14.2% and the Potency [16] was “inactive”. The Potency [17] was “inactive”.
